FLuc inh: qHTS Assay for Inhibitors of Firefly Luciferase; Luciferin 4-monooxygenase (Photinus pyralis), P08659; purified firefly luciferase, luminescence, 8 min; Potency, µM (doses to about 57.1 µM), for inactives: at the highest dose activity change, negative = inhibition, hits mostly inhibitors; 72,000 compounds, 2.2% hits; AID 411, 2009; note: % is set by controls: 0 for no effect and ±100 for the full control effect; nearly all actives have a fitted effect of over 40% in size
Target sequence (P08659 whole entry, looked up): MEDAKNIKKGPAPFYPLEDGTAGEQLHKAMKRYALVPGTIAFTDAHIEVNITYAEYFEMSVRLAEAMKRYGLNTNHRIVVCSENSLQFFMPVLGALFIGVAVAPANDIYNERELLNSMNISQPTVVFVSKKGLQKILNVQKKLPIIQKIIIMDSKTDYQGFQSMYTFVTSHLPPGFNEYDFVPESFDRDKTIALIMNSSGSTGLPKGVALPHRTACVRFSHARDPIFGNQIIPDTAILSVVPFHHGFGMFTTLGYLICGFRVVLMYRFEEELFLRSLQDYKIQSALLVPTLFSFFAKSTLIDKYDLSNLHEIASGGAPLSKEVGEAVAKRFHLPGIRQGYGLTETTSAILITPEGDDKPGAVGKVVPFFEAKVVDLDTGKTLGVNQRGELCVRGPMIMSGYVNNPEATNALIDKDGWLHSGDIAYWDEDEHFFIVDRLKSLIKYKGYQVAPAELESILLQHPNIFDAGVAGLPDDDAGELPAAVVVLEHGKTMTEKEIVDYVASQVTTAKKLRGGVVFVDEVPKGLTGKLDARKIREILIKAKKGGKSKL
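Inhibition of light generation by firefly luciferase from ATP and luciferin was profiled with concentration-response curves per sample, ATP held at 10 uM within the enzyme's linear range. Plates were read by luminescence after an 8-minute ambient incubation.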
HEK293 cAMP cs: qHTS Assay for Agonists of the Thyroid Stimulating Hormone Receptor: Activators of Intracellular cAMP Concentrations in Parental HEK 293. parental HEK293 CNG cAMP sensor, membrane potential fluorescence. Potency, µM (titrated, usually from 57.1 µM), for the others: top-dose activation, hits mostly activators. 73,000 compounds, 2.5% hits. AID 938, 2007; note: % of control where 0% means no effect; nearly all actives have a fitted effect of over 55% in size
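Parental HEK 293 cells stably expressing a cAMP-gated CNG channel were loaded with membrane potential dye containing 100 uM RO 20-1724 for 60 min. Compound added for 30 min; depolarization read as fluorescence intensity at 590 nm.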
PK Bst: Pyruvate Kinase. purified pyruvate kinase, luminescence ATP production; ribose 5-phosphate activator present at AC10. Potency, µM. 51,000 compounds, 1.2% hits. AID 361, 2006; in the data active = potency below about 11 µM; inconclusive = mostly about 12 µM to 25 µM;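 the screen sought inhibitors and activators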;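 note: scaled between full activation by ribose 5 phosphate and full inhibition by luteolin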
ERK AVP block: qHTS Assay for Inhibitors of the ERK Signaling Pathway using a Homogeneous Screening Assay. HEK293-V1b, vasopressin-stimulated pERK AlphaScreen. AID 995, 2007. Potency, µM (highest dose often 57.5 µM), for inactives: top-dose activity, negative = inhibition, actives largely listed as inhibitors. 72,000 compounds, 0.99% hits; note: % is set by controls: 0 for no effect and ±100 for the full control effect; nearly all actives have a fitted effect of over 55% in size
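HEK293 cells stably expressing V1b receptor, preincubated 30 min at 37 °C with compound, then stimulated 5 min with 25 nM vasopressin. Phospho-ERK by AlphaScreen SureFire after 5 h RT; normalized to DMSO and vasopressin; AC50 by Hill fit.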
Tau fil binding: qHTS Assay for Tau Filament Binding; Microtubule-associated protein tau (Homo sapiens), P10636; recombinant tau filaments, thioflavin S fluorescence, 15 h; filaments grown with octadecylsulfate alongside compound; Potency, µM (highest dose often 57.1 µM), inactives show top-dose activity change, negative = inhibition; 71,000 compounds, 2% hits; AID 596, 2007;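 note: % is set by controls: 0 for no effect and ±100 for the full control effect; actives lower thioflavin S fluorescence by blocking filaments or displacing dye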
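Recombinant tau protein (human, 1 uM final) plus 30 uM ODS in HEPES pH 7.4 with NaCl, DTT and thioflavine S. Compound present from the start; fluorescence at 510 nm after 15 h, 37 C.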
TSHR agonist: qHTS Assay for Agonists of the Thyroid Stimulating Hormone Receptor | AID 926, 2007 | 73,000 compounds, 0.48% hits | Thyrotropin receptor (Homo sapiens), P16473 | Potency, µM (highest dose often 57.1 µM), inactives show at the highest dose activation, most hits filed as activators | HEK293-CNG-TSHR cells (CNG channel as cAMP sensor), membrane potential dye, cAMP; active = well fitted activation curve with a large enough effect in the main read-out, with a control signal flat, not every such curve was filed as active; inconclusive = small, poorly fitted or top-dose-only effect, or a change in a side signal; inactive = no such curve, though single readings can be large or run the other way; % of control where 0% means no effect;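 note: the control signal comes from parental cells without the receptor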
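cAMP rise detected as CNG-channel membrane depolarization by fluorescent dye (emission 590 nm), 30 min after compound, following 60 min dye loading containing 100 uM RO 20-1724 at room temperature. Cells: TSHR/CNG HEK 293, with parental CNG HEK 293 as control.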
Numbers without * were called inactive; [ ] = dose if it differs, or a comment. An excerpt weighted towards active compounds, which were near 7.2% of everything screened. Unless noted, calls come from the whole dose curve; as a rule, active = well fitted curve in the direction sought with a large enough effect; inconclusive = small, poorly fitted or top-dose-only effect, or another doubt; inactive = no such curve, though single readings can be large; an effect the other way counts as inactive or inconclusive. Potency is the fitted concentration of half-maximal effect.

How did N#Cc1cccc(-c2nc(NCc3cccs3)c3ccccc3n2)c1 do in these assays?
FLuc inh: -1.9%[2.29 µM]; HEK293 cAMP cs: 14.1%; ERK AVP block: inconclusive; Tau fil binding: 85.4%; TSHR agonist: 22.7%

How did Cc1ccc(-c2cc(C(F)F)n3ncc(C(=O)N4CCN(c5ccccn5)CC4)c3n2)cc1 do in these assays?
FLuc inh: -1.4%; HEK293 cAMP cs: 31.6µM*; ERK AVP block: -10.4%; Tau fil binding: inconclusive; TSHR agonist: inconclusive

How did Cc1cc(O)c(C(C)(C)C)cc1Sc1cc(C(C)(C)C)c(O)cc1C do in these assays?
HEK293 cAMP cs: inconclusive; ERK AVP block: inconclusive; Tau fil binding: 20µM*; TSHR agonist: inconclusive

How did O=c1c2c3c(sc2ncn1/N=C/c1ccco1)CCCC3 do in these assays?
FLuc inh: -19.0%; HEK293 cAMP cs: 14.3%; ERK AVP block: -18.0%; Tau fil binding: 21.8%; TSHR agonist: 4.0%

What do the screens show for `N=c1n(CCN2CCCC2)c2ccccc2n1CC(O)c1ccco1` (stereo not given)?
FLuc inh: 1.5%; HEK293 cAMP cs: 12.0%; PK Bst: >57; ERK AVP block: -5.2%; Tau fil binding: 11.5%; TSHR agonist: 2.7%

Results for N#Cc1ccccc1-c1ccc2ncnc(NC3CC3)c2c1 ?
FLuc inh: -1.3%[2.29 µM]; HEK293 cAMP cs: 13.5%; ERK AVP block: -29.5%; Tau fil binding: 1.6%; TSHR agonist: 9.2%

What do the screens show for `O=C(Oc1ccc(-c2cnc3ccccc3n2)cc1)c1ccco1`?
FLuc inh: 5.01µM*; HEK293 cAMP cs: 0.1%[11.4 µM]; ERK AVP block: -21.5%; Tau fil binding: 47.4%[11.4 µM]; TSHR agonist: 1.0%[11.4 µM]

Results for Cc1occc1-c1nnc(SCC(=O)Nc2ccccc2N2CCCCC2)n1C ?
FLuc inh: -1.5%; HEK293 cAMP cs: 31.6µM*; PK Bst: >57; ERK AVP block: -4.7%; Tau fil binding: 3.6%; TSHR agonist: inconclusive

What do the screens show for `COCCN(CCOC)S(=O)(=O)c1ccc(C(=O)Nc2nc(-c3ccncc3)cs2)cc1`?
FLuc inh: 0.1%; HEK293 cAMP cs: 3.8%; PK Bst: >57; ERK AVP block: 25.1µM*; Tau fil binding: 37.0%

What do the screens show for `O=c1c(-c2nc3ccccc3o2)c2oc3ccccc3n2c2ccccc12`?
FLuc inh: -3.7%; HEK293 cAMP cs: -19.9%; PK Bst: 5.41*; ERK AVP block: -6.2%; Tau fil binding: 11.5%; TSHR agonist: -15.3%

Results for Cc1c(C(=O)NCc2ccccn2)sc2nc(-c3ccc(F)cc3)cn12 ?
FLuc inh: -4.0%; HEK293 cAMP cs: 9.4%; PK Bst: inactive; ERK AVP block: 25.8%; Tau fil binding: 96.7%; TSHR agonist: 18.4%

What do the screens show for `CC(=O)N1CCC2(CCN(Cc3nccs3)CC2)CC1`?
FLuc inh: 0.8%[11.4 µM]; HEK293 cAMP cs: inconclusive; ERK AVP block: 3.9%; Tau fil binding: 10.5%; TSHR agonist: inconclusive

Results for COc1cc(SC)ccc1C(=O)Nc1ccc2c(c1)OCCO2 ?
FLuc inh: 1.26µM*; HEK293 cAMP cs: 97.3%; ERK AVP block: -21.0%; Tau fil binding: 86.2%

What do the screens show for `Fc1ccc(-c2nc3n(n2)Cc2ccccc2-3)cc1`?
FLuc inh: 3.98µM*; HEK293 cAMP cs: 9.9%; PK Bst: 2.51*; ERK AVP block: -19.2%; Tau fil binding: 9.5%; TSHR agonist: 10.2%

What do the screens show for `c1ccc2c(NCCN3CCOCC3)nc(-c3ccc4c(c3)OCO4)nc2c1`?
FLuc inh: -1.5%[2.29 µM]; HEK293 cAMP cs: -90.3%; ERK AVP block: inconclusive; Tau fil binding: -5.8%; TSHR agonist: inconclusive

What do the screens show for `Cc1c(C)c2c(c(C)c1O)CC[C@@](C)(C(=O)O)O2`?
FLuc inh: 4.5%[25.5 µM]; HEK293 cAMP cs: inconclusive; ERK AVP block: 5.5%[25.7 µM]; Tau fil binding: -5.0%[25.6 µM]; TSHR agonist: inconclusive

How did CCN1C(=O)c2cccc3c(S(=O)(=O)Nc4ncccc4C)ccc1c23 do in these assays?
FLuc inh: -9.9%; HEK293 cAMP cs: 9.8%; PK Bst: >57; ERK AVP block: 25.1µM*; Tau fil binding: 1.2%; TSHR agonist: 9.9%

What do the screens show for `O=C(c1cccc(F)c1)N1CCC2(CC1)CCN(c1ccc(-c3ccccc3)cc1)CC2`?
FLuc inh: -0.7%[11.4 µM]; HEK293 cAMP cs: 15.8µM*; ERK AVP block: -6.9%; Tau fil binding: -1.0%; TSHR agonist: inconclusive

How did Nc1cc(Cl)c(N)c(Cl)c1 do in these assays?
HEK293 cAMP cs: inconclusive; ERK AVP block: -1.7%; Tau fil binding: -7.3%; TSHR agonist: inconclusive

What do the screens show for `COc1ccccc1CNc1ccnc(-c2cccc(C#N)c2)n1`?
FLuc inh: 3.8%[2.29 µM]; HEK293 cAMP cs: 26.4%; ERK AVP block: 31.6µM*; Tau fil binding: 13.0%; TSHR agonist: 21.8%

How did Cc1cccc(N(C)C(=O)c2cc3cc4ccc(C)cc4nc3o2)c1 do in these assays?
FLuc inh: -10.6%; HEK293 cAMP cs: 10µM*; PK Bst: inconclusive; ERK AVP block: -4.0%; Tau fil binding: -10.0%; TSHR agonist: inconclusive

How did CN(c1ccccc1C(=O)O)S(C)(=O)=O do in these assays?
FLuc inh: 0.1%; HEK293 cAMP cs: -0.3%; PK Bst: >57; ERK AVP block: 6.1%; Tau fil binding: -1.2%; TSHR agonist: -1.8%

Results for COc1ccc(CNC(=O)Nc2ccc(OC)cc2)cc1 ?
FLuc inh: 0.4%; HEK293 cAMP cs: 4.1%; PK Bst: >57; ERK AVP block: -9.6%; Tau fil binding: 82.7%; TSHR agonist: 5.6%

Results for CCOC(=O)c1[nH]c2ccc(OCC)cc2c1NC(=O)CN1CCCC(C)C1 (stereo not given) ?
FLuc inh: 3.7%; HEK293 cAMP cs: 17.4%; PK Bst: inactive; ERK AVP block: -2.2%; Tau fil binding: 0.6%; TSHR agonist: 22.4%

What do the screens show for `Cc1ccc(C(=O)OCC(=O)c2ccc(Cl)s2)s1`?
FLuc inh: 15.8µM*; HEK293 cAMP cs: 18.3%; PK Bst: inactive; ERK AVP block: -1.2%; Tau fil binding: -8.1%; TSHR agonist: 16.3%

High-throughput results as filed in PubChem.
